# About 410 targets per protein were measured; listed, in parts, are those with the strongest signals and a random draw of the rest.
# What was measured:
# Assay in all cases: glycan array binding signal (z-score within array); higher = stronger binding
# Conditions in all cases: glycan notation: IUPAC condensed, linker removed
# [1] = target: Fuc(a1-2)Gal(b1-3)[Fuc(a1-4)]GlcNAc(b1-2)Man(a1-3)[Fuc(a1-2)Gal(b1-3)[Fuc(a1-4)]GlcNAc(b1-2)Man(a1-6)]Man(b1-4)GlcNAc(b1-4)[Fuc(a1-6)]GlcNAc(b1-4)[Fuc(a1-6)]GlcNAc
# Method in brief: (§1)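 Glycan array binding is given as a within-array Z-score, which can be read as non-binding when negative. The arrays, 3228 of them, came from the Consortium for Functional Glycomics database and were retained only where the protein sequence was available. Z-scores were averaged across arrays of the same protein sequence at different concentrations or buffers and across linkers.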
# [2] = target: Fuc(a1-2)Gal(b1-4)[Fuc(a1-3)]GlcNAc(b1-2)Man(a1-3)[Fuc(a1-2)Gal(b1-4)[Fuc(a1-3)]GlcNAc(b1-2)Man(a1-6)]Man(b1-4)GlcNAc(b1-4)[Fuc(a1-6)]GlcNAc
# Method in brief: as §1
# [3] = target: Fuc(a1-2)[Gal(a1-3)]Gal(b1-3)GlcNAc
# Method in brief: as §1
# [4] = target: Fuc(a1-2)[GalNAc(a1-3)]Gal(b1-4)GlcNAc
# Method in brief: as §1
# [5] = target: Fuc(a1-3)[Gal(b1-4)]GlcNAc(b1-2)Man(a1-3)[Fuc(a1-3)[Gal(b1-4)]GlcNAc(b1-2)Man(a1-6)]Man(b1-4)GlcNAc(b1-4)GlcNAc
# Method in brief: as §1
# [6] = target: Gal(a1-3)Gal(b1-3)GlcNAc
# Method in brief: as §1
# [7] = target: Gal(a1-3)Gal(b1-4)GlcNAc(b1-2)Man
# Method in brief: as §1
# [8] = target: Gal(a1-4)Gal(b1-4)GlcNAc
# Method in brief: as §1
# [9] = target: Gal(a1-4)GlcNAc
# Method in brief: as §1
# [10] = target: Gal(b1-2)Gal
# Method in brief: as §1
# [11] = target: Gal(b1-3)Gal
# Method in brief: as §1
# [12] = target: Gal(b1-3)Gal(b1-4)GlcNAc
# Method in brief: as §1
# [13] = target: Gal(b1-3)GlcNAc(a1-6)Gal(b1-4)GlcNAc
# Method in brief: as §1
# [14] = target: Gal(b1-3)GlcNAc(b1-2)Man(a1-3)[Gal(b1-3)GlcNAc(b1-2)Man(a1-6)]Man(b1-4)GlcNAc(b1-4)[Fuc(a1-6)]GlcNAc
# Method in brief: as §1
# [15] = target: Gal(b1-3)GlcNAc(b1-6)Gal(b1-4)GlcNAc
# Method in brief: as §1
# [16] = target: Gal(b1-4)GlcNAc(b1-2)Man(a1-6)Man(b1-4)GlcNAc(b1-4)GlcNAc
# Method in brief: as §1
# [17] = target: Gal(b1-4)GlcNAc(b1-2)[Gal(b1-4)GlcNAc(b1-4)]Man(a1-3)[Gal(b1-4)GlcNAc(b1-2)Man(a1-6)]Man(b1-4)GlcNAc(b1-4)GlcNAc
# Method in brief: as §1
# [18] = target: Gal(b1-4)GlcNAc(b1-2)[Gal(b1-4)GlcNAc(b1-6)]Man(a1-6)[Gal(b1-4)GlcNAc(b1-2)Man(a1-3)]Man(b1-4)GlcNAc(b1-4)[Fuc(a1-6)]GlcNAc
# Method in brief: as §1
# [19] = target: Gal(b1-4)GlcNAc(b1-3)Gal(b1-3)GlcNAc
# Method in brief: as §1
# [20] = target: Gal(b1-4)GlcNAc(b1-3)Gal(b1-4)GlcNAc(b1-2)Man(a1-3)[Gal(b1-4)GlcNAc(b1-3)Gal(b1-4)GlcNAc(b1-2)Man(a1-6)]Man(b1-4)GlcNAc(b1-4)[Fuc(a1-6)]GlcNAc
# Method in brief: as §1
# [21] = target: Gal(b1-4)GlcNAc(b1-3)Gal(b1-4)GlcNAc(b1-3)Gal(b1-4)GlcNAc(b1-3)Gal(b1-4)GlcNAc(b1-2)Man(a1-3)[Gal(b1-4)GlcNAc(b1-3)Gal(b1-4)GlcNAc(b1-3)Gal(b1-4)GlcNAc(b1-3)Gal(b1-4)GlcNAc(b1-2)Man(a1-6)]Man(b1-4)GlcNAc(b1-4)[Fuc(a1-6)]GlcNAc
# Method in brief: as §1
# [22] = target: Gal(b1-4)GlcNAc(b1-3)Gal(b1-4)GlcNAc(b1-3)Gal(b1-4)GlcNAc(b1-3)Gal(b1-4)GlcNAc(b1-3)Gal(b1-4)GlcNAc(b1-2)Man(a1-3)[Gal(b1-4)GlcNAc(b1-3)Gal(b1-4)GlcNAc(b1-3)Gal(b1-4)GlcNAc(b1-3)Gal(b1-4)GlcNAc(b1-3)Gal(b1-4)GlcNAc(b1-2)Man(a1-6)]Man(b1-4)GlcNAc(b1-4)GlcNAc
# Method in brief: as §1
# [23] = target: Gal3S(b1-3)GalNAc
# Method in brief: as §1
# [24] = target: Gal3S(b1-4)Glc
# Method in brief: as §1
# [25] = target: Gal3S(b1-4)Glc6S
# Method in brief: as §1
# [26] = target: Gal3S6S(b1-4)GlcNAc
# Method in brief: as §1
# [27] = target: Glc(a1-4)Glc
# Method in brief: as §1
# [28] = target: GlcNAc(b1-3)Fuc
# Method in brief: as §1
# [29] = target: GlcNAc(b1-4)Gal(b1-4)GlcNAc
# Method in brief: as §1
# [30] = target: Kdn(a2-3)Gal(b1-4)Glc
# Method in brief: as §1
binder,measurement,setting,value
FliD (Clostridium difficile) (protein) MSSISPVRVTGLSGNFDMEGIIEASMIRDKEKVNKAKQDQQIVKWKQEIYRDIIKESKNLYDKYLNGDSPNSITNKKAYSATRITSSDESIIVAKGSAGAEKINYQFAVSQMAEPAKVTIKLNSSDPIVQQFPPNASGASSLNIGGVNIPISEQDTTSTIVSKINSLCADNDIRASYSEMTGELIISRKQTGSSSDIDLKVIGNDSLAGQIASDNGITFTTDASGTKSAVVYGKNLEADVTDDQGRVTHISKEQNSFKIDNIDYNVNSKGSAKLVSVTDTEEATKNMKAFVDDYNALMDKVYGLVTTKKSKDYPPLTDEQKDDMTTEEIEKWEKKAKEGILRNDDELRAFVEDIQSMFFGDADTIIALRKLGISEHENYNKKGQISFNADTFSKALIDDSDKVYKALAGYSSNYDDKGMFEKLKKIVFEYSGSSASKLTKKAGMENSSSASQNVYSKQIAEQERNISRLVEKMNDKEKRLYAKYSALESLLNKYSSQMNYFSQAQGN,glycan array binding signal (z-score),[1],-0.156
same,glycan array binding signal (z-score),[2],-0.162
same,glycan array binding signal (z-score),[3],1.88
same,glycan array binding signal (z-score),[4],-0.235
same,glycan array binding signal (z-score),[5],-0.161
same,glycan array binding signal (z-score),[6],12.1
same,glycan array binding signal (z-score),[7],-0.211
same,glycan array binding signal (z-score),[8],-0.161
same,glycan array binding signal (z-score),[9],1.22
same,glycan array binding signal (z-score),[10],1.49
same,glycan array binding signal (z-score),[11],-0.262
same,glycan array binding signal (z-score),[12],-0.236
same,glycan array binding signal (z-score),[13],-0.181
same,glycan array binding signal (z-score),[14],-0.117
same,glycan array binding signal (z-score),[15],0.007
same,glycan array binding signal (z-score),[16],-0.233
same,glycan array binding signal (z-score),[17],-0.254
same,glycan array binding signal (z-score),[18],-0.222
same,glycan array binding signal (z-score),[19],-0.084
same,glycan array binding signal (z-score),[20],1.44
same,glycan array binding signal (z-score),[21],1.2
same,glycan array binding signal (z-score),[22],-0.072
same,glycan array binding signal (z-score),[23],0.678
same,glycan array binding signal (z-score),[24],3.41
same,glycan array binding signal (z-score),[25],1.24
same,glycan array binding signal (z-score),[26],-0.201
same,glycan array binding signal (z-score),[27],-0.054
same,glycan array binding signal (z-score),[28],-0.089
same,glycan array binding signal (z-score),[29],-0.232
same,glycan array binding signal (z-score),[30],-0.172

# — the supplement of paper PMC8728848
